Compound activity: PubChem BioAssay, National Center for Advancing Translational Sciences (NCATS)
S16 viability – cytotoxicity in S16 Pmp22-F2sN Schwann cells; S16 Pmp22-F2sN Schwann cells viability, CellTiter-Glo, 24 h; 43,000 tested, 0.48% active; Potency, µM (series often up to 57.5 µM), inactives show at the highest dose activity change, negative = cytotoxicity, usual class: cytotoxic; AID 1508642; also: potency is read from the fitted curve at half-maximal effect; % is scaled to controls: 0 for no effect and ±100 for the full control effect; nearly all actives have a fitted effect of over 65% in size
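Used to flag compounds lowering reporter output through toxicity, this quantitative HTS measures ATP-based CellTiter-Glo luminescence in S16 Pmp22-F2sN Schwann cells after 24 h compound exposure at 37C.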
mTORC1 inh – inhibitors of mTORC1 signaling in Tsc2-/- p53-/- MEF cells; Tsc2-/- p53-/- MEF, phospho-rpS6 immunofluorescence/PI, 24 h; Potency, µM (top dose mostly 38.3 µM), without a hit: top-dose activity change, negative = inhibition, most hits filed as inhibitors; 44,000 tested, 0.78% active;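 also: potency is read from the fitted curve at half-maximal effect; plate controls were DMSO for no effect and rapamycin for full effect; nearly all actives have a fitted effect of over 50% in size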
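Tsc2-/-, p53-/- MEFs (empty-vector stable line) in DMEM + 10% FBS were treated with compounds 24 h at 37 degree Celsius, fixed, and immunostained for phospho-rpS6 (Alexa-488) with propidium iodide counterstain. Laser-scanning cytometry gave % positive cells, normalized against 7.5 nM rapamycin and DMSO.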
p53null 39C kill – kills p53 null cells at the nonpermissive temperature; H1299 p53-null (neo) cells, 39C, ATPlite viability, 24 h; AID 904; 55,000 tested, 0.97% active; Potency, µM (titrated, usually from 46.1 µM), inactives show at the top dose activity, negative = cell killing, actives largely listed as cytotoxic;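 also: potency is read from the fitted curve at half-maximal effect; 0% = DMSO only and -100% = full killing by 100 µM tamoxifen; nearly all actives have a fitted effect of over 50% in size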
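Following overnight plating at 37C (600 cells/well), H1299-neo or H1299-p53A138V cells are dosed up to 46 uM. Incubation lasts 24 hr at 39C before ATP detection.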
p53null 32C tox – selectivity test: cytotoxicity in p53 null cells, permissive temperature; H1299-neo p53 null cells, ATP luminescence, 24 h, 32C; Potency, µM (doses to about 46.1 µM), inactives show top-dose activity change, negative = cytotoxicity, actives largely listed as cytotoxic; 55,000 tested, 0.62% active; AID 903;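 also: potency is read from the fitted curve at half-maximal effect; 0% = DMSO only and -100% = full killing by 100 µM tamoxifen; nearly all actives have a fitted effect of over 55% in size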
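AC50 values derive from Hill modelling of qHTS concentration-response data (up to 46 uM) in H1299-neo cells. Cells were treated 24 h at 32C following overnight attachment at 37C; viability was read as cellular ATP.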
PMP22 txn prim – modulators of PMP22 gene transcription in S16 Schwann cells; S16 Pmp22-F2sN Schwann cells, FLuc/NLuc coincidence luminescence, 24 h; Potency, µM (top dose mostly 57.5 µM), without a hit: at the top dose activity change, negative = inhibition, hits mostly inhibitors; 43,000 tested, 2% active; active = clear falling dose curves in both reporters; inconclusive = both reporters move, but less clearly or upward; inactive = either reporter flat; the % is the NLuc reporter signal; also: potency is read from the fitted curve at half-maximal effect; % is scaled to controls: 0 for no effect and ±100 for the full control effect
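Schwann cells carrying the coincidence reporter were exposed to library compounds for 24 h at 37C, then lysed and read for FLuc and, after quenching, NLuc luminescence on a CCD imager.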
NLuc sat counter – inhibits NanoLuc at saturating substrate, PMP22 counter-screen; AID 1508638; Secreted NLuc enzyme (filtered S16 cell medium), Nano-Glo luminescence; shares compounds with PMP22 txn prim; Potency, µM (series often up to 57.5 µM), for inactives: at the highest dose activity change, negative = inhibition, most hits filed as inhibitors; 690 tested, 4% active; also: potency is read from the fitted curve at half-maximal effect; % is scaled to controls: 0 for no effect and ±100 for the full control effect
NLuc Km counter – counter-screen for PMP22 expression modulators: NanoLuc inhibition at Km. 690 tested, 5% active. secreted NLuc enzyme, coelenterazine luminescence, Km conditions. Potency, µM (titrated, usually from 57.5 µM), for the others: at the highest dose activity change, negative = inhibition, hits mostly inhibitors. shares compounds with PMP22 txn prim; also: potency is read from the fitted curve at half-maximal effect; % is scaled to controls: 0 for no effect and ±100 for the full control effect
FLuc ctr PMP22 – counter-screen for PMP22 expression modulators: firefly luciferase inhibition; purified P. pyralis FLuc, luminescence, 10 min; shares compounds with PMP22 txn prim; Potency, µM (titrated, usually from 57.5 µM), for inactives: at the highest dose activity, negative = inhibition, most hits filed as inhibitors; 690 tested, under 10 active; also: % of control where 0% means no effect
Target sequence (P08659 whole entry, looked up): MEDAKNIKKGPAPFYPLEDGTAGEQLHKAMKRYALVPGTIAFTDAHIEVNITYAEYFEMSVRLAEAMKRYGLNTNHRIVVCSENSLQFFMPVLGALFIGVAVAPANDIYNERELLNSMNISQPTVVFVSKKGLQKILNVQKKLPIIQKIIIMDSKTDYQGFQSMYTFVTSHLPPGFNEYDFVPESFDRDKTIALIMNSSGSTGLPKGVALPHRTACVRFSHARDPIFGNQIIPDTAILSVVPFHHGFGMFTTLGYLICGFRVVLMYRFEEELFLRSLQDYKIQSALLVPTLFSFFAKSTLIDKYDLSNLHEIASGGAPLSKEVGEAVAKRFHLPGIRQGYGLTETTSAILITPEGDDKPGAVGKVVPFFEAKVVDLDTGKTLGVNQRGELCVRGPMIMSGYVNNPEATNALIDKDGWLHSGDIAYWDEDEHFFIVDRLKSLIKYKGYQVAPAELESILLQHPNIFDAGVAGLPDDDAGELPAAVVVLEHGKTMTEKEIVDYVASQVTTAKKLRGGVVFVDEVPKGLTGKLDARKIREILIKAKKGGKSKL
S16 viab conf – confirmation of cytotoxicity in S16 Pmp22-F2sN Schwann cells (luciferase reporters placed in the Pmp22 gene); 690 tested, 7% active; shares compounds with PMP22 txn prim; Potency, µM (titrated, usually from 57.5 µM), inactives show at the top dose activity change, negative = viability loss, usual class: cytotoxic; AID 1508641; S16 Schwann cells viability, CellTiter-Glo ATP luminescence, 24 h; also: potency is read from the fitted curve at half-maximal effect; % is scaled to controls: 0 for no effect and ±100 for the full control effect
PMP22 txn conf – PMP22 transcription modulation, confirmatory; shares compounds with PMP22 txn prim; S16 Schwann cells Pmp22-F2sN, dual luciferase, 24 h; 690 tested, 22% active; Potency, µM (top dose mostly 57.5 µM), inactives show at the highest dose activity change, negative = inhibition, usual class: inhibitors; active = clear falling dose curves in both reporters; inconclusive = both reporters move, but less clearly or upward; inactive = either reporter flat; the % is the FLuc reporter signal; also: potency is read from the fitted curve at half-maximal effect
PMP22 prot conf – rat PMP22 protein level modulation, confirmatory. shares compounds with PMP22 txn prim. S16 Schwann cells Pmp22-HiBiT, luminescence, 48 h. Potency, µM (doses to about 27.9 µM), for the others: top-dose activity change, negative = inhibition, usual class: inhibitors. 95 tested, under 10 active. AID 1508647
Active calls of the source: *; ? = inconclusive; . = no result given. Hits are enriched below; roughly 3.2% of the tested compounds scored in any of these assays. Unless noted, calls follow the shape of the dose curve; as a rule, active = well fitted curve in the direction sought with a large enough effect; inconclusive = small, poorly fitted or top-dose-only effect, or another doubt; inactive = no such curve, though single readings can be large; an effect the other way counts as inactive or inconclusive.

SMILES	S16 viability	mTORC1 inh	p53null 39C kill	p53null 32C tox	PMP22 txn prim	NLuc sat counter	NLuc Km counter	FLuc ctr PMP22	S16 viab conf	PMP22 txn conf	others
CCCCc1nn2c(=O)cc(COC(=O)c3cccc(NC(=O)c4cccc(C)c4)c3)nc2s1	3%	8%	0%	-6%	?	.	.	.	.	.
COc1cc2c(cc1OC)C(COc1ccc3c(C)cc(=O)oc3c1)N(C(=O)c1ccc(C)cc1)CC2 (stereo not given)	?	-9%	6%	10%	?	-11%	1%	2%	0%	?
Cc1nnc(N2CCCC(C(=O)Nc3ccccc3C(F)(F)F)C2)c2nn(-c3ccccc3)c(C)c12 (stereo not given)	28µM*	-8%	-3%	-2%	13µM*	-19%	-2%	4%	?	?
CCc1ccc(N2C(=O)CSC23C(=O)N(Cc2cccc(OC)c2)c2ccccc23)cc1 (stereo not given)	?	-6%	5%	0%	13µM*	-7%	6%	-6%	-13%	-47%
O=C(CSc1nc(-c2ccc(F)cc2)[nH]c1-c1ccc(F)cc1)Nc1ccc2c(c1)OCCO2	?	-26%	-26%	6%	?	.	.	.	.	.
CCOc1ccc(C(=O)c2cnc3ccc(Cl)cc3c2S(=O)(=O)c2ccc(C)cc2)cc1	-23%	-3%	8%	10%	14µM*	-17%	5%	0%	15%	19µM*	PMP22 prot conf=31%
CCCN(C(=O)Cc1nc(-c2ccc(OC)cc2)no1)c1ccccc1C	2%	-8%	-13%	3%	-9%	.	.	.	.	.
Cc1cc(C)cc(NC(=O)Cn2cc(C(=O)c3ccccc3)c(=O)c3ccc(C)nc32)c1	3%	4%	-14%	-4%	-3%	.	.	.	.	.
CCN(CC)S(=O)(=O)c1ccc2c(c1)N(CC(=O)NCCCN1CCN(c3cc(Cl)ccc3C)CC1)C(=O)CO2	?	?	?	?	20µM*	-3%	-1%	-1%	?	?
COC(=O)c1cc(NC(=S)NCc2ccc(Cl)cc2)cc(C(=O)OC)c1	.	.	.	19%	.	.	.	.	.	.
CCN(CC)c1ccc(NC(=O)CSc2nc(-c3cccs3)cc(C(F)(F)F)n2)cc1	0%	-14%	-23%	10%	?	.	.	.	.	.
COc1ccccc1-c1c(C)nn2c(N3CCN(c4ccc(Cl)cc4)CC3)cc(C)nc12	-3%	5%	24%	3%	-23%	.	.	.	.	.
O=C(COc1ccccc1)Nc1ccc2nc(SCC(=O)N3CCc4ccccc43)sc2c1	-11%	-7%	-15%	-10%	?	.	.	.	.	.
COc1ccc(-c2cc(C(F)(F)F)nc(NCCc3ccccc3)n2)cc1OC	4%	3%	-8%	-5%	13µM*	-15%	-18%	1%	-18%	1%
CCOc1cc(-c2nnc(SCC(=O)NCc3ccccc3)nc2-c2ccc(OC)c(OCC)c2)ccc1OC	7%	-14%	4%	14%	8.9µM*	?	?	0%	5%	?
CC(=O)N1CCc2c(sc(NC(=O)CSc3ccccc3)c2-c2nc3ccccc3s2)C1	?	-19%	12%	8%	4µM*	?	?	-4%	?	13µM*	PMP22 prot conf=?
Cc1ccc(Sc2c(C)nn(-c3ccccc3)c2OC(=O)C(C)(C)C)cc1	-17%	9%	-1%	9%	-11%	.	.	.	.	.
Cc1ccc(S(=O)(=O)Nc2cccc(-c3ccc(N4CCCC4)nn3)c2)c(C)c1	.	3%	31%	18%	.	.	.	.	.	.
CCc1ccc(N(CC)C(=O)c2sc3nc4n(c(=O)c3c2C)CCCC4)cc1	-11%	4%	?	2%	-23%	.	.	.	.	.
